The text below walks through data of PubChem BioAssay (EPA / NIEHS).

Inconclusive results are not listed. Active and inactive are the calls of the source. The calls were made as follows, unless noted: active = hit-call score of the fitted dose curve at least 0.9, where 1 is the maximum; inactive = score below 0.9.

Experiment [1] in a line: BSK_LPS_PGE2: BioMAP Diversity Plus: LPS Assay for Prostaglandin E2 (PGE2) Biomarker Activity (AID 2283082). The note with it: primary human HUVEC with PBMC; actives raise or lower the signal. The method in brief: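 PGE2 release measured by ELISA in an LPS-activated co-culture of human umbilical vein endothelial cells and peripheral blood mononuclear cells, read at 24 h post-dosing. DMSO served as baseline for bidirectional curve fitting.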

Read-out in experiment [2]: Macrophage colony-stimulating factor (MCSF), CSF1 (gene 1435)
The experiment in a line: BSK_LPS_MCSF: BioMAP Diversity Plus: LPS Assay for Macrophage colony-stimulating factor (MCSF) Biomarker Activity (AID 2283083). The note with it: primary human HUVEC with PBMC; actives raise or lower the signal. Summed up: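 Human umbilical vein endothelial cells co-cultured with peripheral blood mononuclear cells were exposed to compound for 24 h. M-CSF levels were measured by ELISA, and bidirectional curve fitting used DMSO as the negative control and baseline.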

Read-out in experiment [3]: Tissue Factor, F3 (gene 2152)
As to the kind of experiment: BSK_LPS_TissueFactor: BioMAP Diversity Plus: LPS Assay for Tissue Factor Biomarker Activity (AID 2283084). The note with it: primary human HUVEC with PBMC; actives raise or lower the signal. Summed up: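 Human umbilical vein endothelial cells co-cultured with peripheral blood mononuclear cells were dosed and stimulated with LPS. Cell-surface CD142 was quantified by ELISA at 24 h. Activity was fitted bidirectionally against DMSO baseline.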

Read-out in experiment [4]: Tumor necrosis factor (Homo sapiens) (UniProt P01375)
The experiment in a line: BSK_LPS_TNFa: BioMAP Diversity Plus: LPS Assay for Tumour Necrosis Factor alpha (TNFa) Biomarker Activity (AID 2283085).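 As to AC50: TNFa protein level quantified by ELISA in the co-culture.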 Conditions: primary human HUVEC with PBMC; actives raise or lower the signal. Summed up:
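TNFa was quantified by ELISA in LPS-activated co-cultures of human endothelial cells and PBMC, 24 h post-dosing. Both increases and decreases versus DMSO were fitted.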

Read-out in experiment [5]: Vascular cell adhesion molecule 1 (VCAM1), VCAM1 (gene 7412)
As to the kind of experiment: BSK_LPS_VCAM1: BioMAP Diversity Plus: LPS Assay for Vascular cell adhesion molecule 1 (VCAM1) Biomarker Activity (AID 2283086). The note with it: primary human HUVEC with PBMC; actives raise or lower the signal. Summed up:
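VCAM-1 quantified by ELISA in an LPS-activated co-culture of human endothelial cells and peripheral blood mononuclear cells, read 24 h post-treatment. Fitted in both directions versus DMSO; parallel SRB staining flags overt cytotoxicity.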

Read-out in a further experiment: CD38, CD38 (gene 952)
The experiment in a line: BSK_SAg_CD38: BioMAP Diversity Plus: SAg Assay for CD38 Biomarker Activity (AID 2283087). The note with it: primary human HUVEC with PBMC; actives raise or lower the signal. The method in brief: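 CD38 quantified by ELISA (fluorescence) in a superantigen-activated endothelial cell–PBMC co-culture at 24 h post-dose. Activity fitted in both directions relative to DMSO; parallel SRB and Alamar Blue cytotoxicity read-outs.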

Read-out in a further experiment: CD40, CD40 (gene 958)
As to the kind of experiment: BSK_SAg_CD40: BioMAP Diversity Plus: SAg Assay for CD40 Biomarker Activity (AID 2283088). Conditions: primary human HUVEC with PBMC; actives raise or lower the signal. Summed up:
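Human umbilical vein endothelial cells co-cultured with PBMC; CD40 levels measured by ELISA with fluorescence read-out 24 h after chemical dosing. Gain or loss of signal fitted bidirectionally against DMSO baseline.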

Read-out in a further experiment: CD69, CD69 (gene 969)
The experiment in a line: BSK_SAg_CD69: BioMAP Diversity Plus: SAg Assay for CD69 Biomarker Activity (AID 2283089).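 As to AC50: cell surface CD69 protein quantified by ELISA with fluorescence detection.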 Conditions: primary human HUVEC with PBMC; actives raise or lower the signal. The method in brief: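 ELISA, fluorescence read-out: CD69 on human umbilical vein endothelial cell + PBMC co-culture, 24 h post-dosing. Gain or loss of signal fitted bidirectionally against DMSO baseline.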

Read-out in experiment [6]: Monocyte Chemoattractant Protein-1 (MCP1), CCL2 (gene 6347)
As to the kind of experiment: BSK_SAg_MCP1: BioMAP Diversity Plus: SAg Assay for Monocyte Chemoattractant Protein-1 (MCP1) Biomarker Activity (AID 2283090). The note with it: primary human HUVEC with PBMC; actives raise or lower the signal. The method in brief:
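Values derive from bidirectional fitting of ELISA-measured MCP1 against DMSO controls. Readings were taken 24 h after dosing human vascular endothelial cells co-cultured with peripheral blood mononuclear cells under superantigen stimulation.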

Read-out in experiment [7]: E-selectin (Homo sapiens) (UniProt P16581)
The experiment in a line: BSK_SAg_Eselectin: BioMAP Diversity Plus: SAg Assay for Eselectin Biomarker Activity (AID 2283091). Conditions: primary human HUVEC with PBMC; actives raise or lower the signal. Summed up:
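HUVEC co-cultured with PBMC, compound dosed then read at 24 h; E-selectin measured by ELISA. Activity fitted bidirectionally against DMSO as negative control and baseline.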

Read-out in experiment [8]: Monokine induced gamma interferon (MIG), CXCL9 (gene 4283)
As to the kind of experiment: BSK_SAg_MIG: BioMAP Diversity Plus: SAg Assay for Monokine induced gamma interferon (MIG) Biomarker Activity (AID 2283092). The note with it: primary human HUVEC with PBMC; actives raise or lower the signal. The method in brief: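 ELISA readout of MIG/CXCL9; primary human umbilical vein endothelial cells co-cultured with peripheral blood mononuclear cells; 24 h post-dose; gain/loss fit vs DMSO baseline.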

Experiment [9] in a line: BSK_SAg_PBMCCytotoxicity: PBMC Cytotoxicity Assessment in the BioMAP Diversity Plus: SAg Assay (AID 2283093).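 Also: PBMC viability measured as Alamar Blue reduction fluorescence at 546/580 nm; fitted both ways against DMSO so a hit may be loss or gain of signal.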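 As to AC50: PBMC superantigen activated with SEB plus TSST-1 one hour after compound addition.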 The note with it: primary human HUVEC with PBMC. The method in brief: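 Alamar Blue reduction (6 h, 546/580 nm) reports PBMC cytotoxicity after 90 h superantigen activation (SEB, TSST-1; 20 ng/mL final each) with 1 h compound pre-treatment. Gain or loss of signal fitted versus DMSO.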

Read-out in experiment [10]: Interleukin-8 (IL8), CXCL8 (gene 3576)
As to the kind of experiment: BSK_SAg_IL8: BioMAP Diversity Plus: SAg Assay for Interleukin-8 (IL8) Biomarker Activity (AID 2283094). The note with it: primary human HUVEC with PBMC; actives raise or lower the signal. The method in brief:
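ELISA readout of IL-8 from a superantigen-activated endothelial/PBMC primary human co-culture, taken 24 h post-dosing and fitted in both directions against DMSO; parallel SRB total-protein staining flags overt cytotoxicity.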

Experiment [11] is described as follows: BSK_SAg_SRB: Viability Assessment in the BioMAP Diversity Plus: SAg Assay (AID 2283096).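 Also: cells read one day after compound addition; hits may be either gain or loss of signal compared with DMSO.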 Conditions: primary human HUVEC with PBMC. Summed up: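 This overt-cytotoxicity endpoint quantifies protein in human endothelial/PBMC co-cultures at 24 h using SRB absorbance (560 nm) after trichloroacetic acid fixation. Values reflect signal change from the DMSO negative control, fitted bidirectionally.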

Experiment [12] is described as follows: BSK_SAg_Proliferation: Cell Proliferation Assessment in the BioMAP Diversity Plus: SAg Assay (AID 2283095).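 Also: relative cell number as total protein by SRB absorbance in sub-confluent culture.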 Conditions: primary human HUVEC with PBMC. The method in brief: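 Relative cell number in the endothelial cell/PBMC co-culture was quantified at 96 h by SRB staining (0.1% SRB, 10% TCA fixation, read at 560 nm). Curves were fitted in both directions relative to DMSO baseline.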

The target of experiment [13] is human CYP2B6, CYP2B6 (gene 1555) (UniProt P20813). The experiment in a line: NVS_ADME_hCYP2B6: NovaScreen (NVS) CYP450-related Enzyme Activity (ADME) Assay for human CYP2B6 (AID 2283101; active = hit-call score of the fitted dose curve at least 0.9, where 1 is the maximum). Summed up:
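Fluorescence-based enzyme activity of recombinant human CYP2B6, measured 1 h post-dose against acetonitrile vehicle baseline. Screened at a single concentration of 10 uM in duplicate before concentration-response follow-up.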

For experiment [14], the target named is human CYP1A2, CYP1A2 (gene 1544) (UniProt P05177). The experiment in a line: NVS_ADME_hCYP1A2: NovaScreen (NVS) CYP450-related Enzyme Activity (ADME) Assay for human CYP1A2 (AID 2283102; active = hit-call score of the fitted dose curve at least 0.9, where 1 is the maximum;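 also: potency for inhibition since loss of fluorescence marks reduced CYP1A2 activity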). The method in brief: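 Cell-free recombinant human CYP1A2 expressed in insect cells, with fluorogenic substrate; fluorescence intensity read 0.5 h after dosing. Loss of signal relative to acetonitrile baseline scored. Primary screen in duplicate at 10 uM; actives retested in concentration series.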
human CYP1A2, CYP1A2 (gene 1544), sequence (P05177 whole entry, looked up): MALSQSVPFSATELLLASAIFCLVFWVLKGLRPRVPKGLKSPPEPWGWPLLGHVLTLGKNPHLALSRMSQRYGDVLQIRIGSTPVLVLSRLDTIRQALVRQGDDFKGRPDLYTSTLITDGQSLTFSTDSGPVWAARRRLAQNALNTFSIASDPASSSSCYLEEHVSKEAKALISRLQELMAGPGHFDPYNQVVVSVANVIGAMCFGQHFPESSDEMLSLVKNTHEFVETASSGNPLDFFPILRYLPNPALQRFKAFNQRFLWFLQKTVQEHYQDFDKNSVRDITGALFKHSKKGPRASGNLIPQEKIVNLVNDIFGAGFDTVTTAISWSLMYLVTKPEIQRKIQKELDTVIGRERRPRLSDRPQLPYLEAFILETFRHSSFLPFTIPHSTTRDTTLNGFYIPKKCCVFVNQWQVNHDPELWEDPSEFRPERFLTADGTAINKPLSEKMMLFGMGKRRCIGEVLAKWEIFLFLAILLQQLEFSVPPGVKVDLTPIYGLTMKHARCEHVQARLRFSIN

E-selectin (Homo sapiens), sequence (P16581 whole entry, looked up): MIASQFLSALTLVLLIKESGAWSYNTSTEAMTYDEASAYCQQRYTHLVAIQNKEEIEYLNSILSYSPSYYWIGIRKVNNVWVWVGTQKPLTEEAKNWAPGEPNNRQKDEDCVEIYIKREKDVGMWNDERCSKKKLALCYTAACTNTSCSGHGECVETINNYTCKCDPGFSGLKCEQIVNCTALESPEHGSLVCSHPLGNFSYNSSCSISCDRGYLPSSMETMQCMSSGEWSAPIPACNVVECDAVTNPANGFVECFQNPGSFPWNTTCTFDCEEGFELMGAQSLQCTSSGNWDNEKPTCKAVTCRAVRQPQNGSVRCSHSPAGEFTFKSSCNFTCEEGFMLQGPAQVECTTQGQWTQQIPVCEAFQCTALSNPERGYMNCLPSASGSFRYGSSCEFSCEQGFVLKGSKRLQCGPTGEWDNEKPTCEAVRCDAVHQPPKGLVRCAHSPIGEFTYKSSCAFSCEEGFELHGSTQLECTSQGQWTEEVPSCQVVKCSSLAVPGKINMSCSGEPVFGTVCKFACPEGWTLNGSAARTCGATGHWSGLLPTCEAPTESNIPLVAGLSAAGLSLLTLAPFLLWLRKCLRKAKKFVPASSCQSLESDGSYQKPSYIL
Tumor necrosis factor (Homo sapiens), sequence (P01375 whole entry, looked up): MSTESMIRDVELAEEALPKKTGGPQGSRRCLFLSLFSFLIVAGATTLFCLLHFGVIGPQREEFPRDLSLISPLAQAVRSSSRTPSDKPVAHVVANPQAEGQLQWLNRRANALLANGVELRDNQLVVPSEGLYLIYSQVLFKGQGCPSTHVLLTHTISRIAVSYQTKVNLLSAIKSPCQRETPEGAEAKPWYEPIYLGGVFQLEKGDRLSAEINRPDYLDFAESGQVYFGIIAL
human CYP2B6, CYP2B6 (gene 1555), sequence (P20813 whole entry, looked up): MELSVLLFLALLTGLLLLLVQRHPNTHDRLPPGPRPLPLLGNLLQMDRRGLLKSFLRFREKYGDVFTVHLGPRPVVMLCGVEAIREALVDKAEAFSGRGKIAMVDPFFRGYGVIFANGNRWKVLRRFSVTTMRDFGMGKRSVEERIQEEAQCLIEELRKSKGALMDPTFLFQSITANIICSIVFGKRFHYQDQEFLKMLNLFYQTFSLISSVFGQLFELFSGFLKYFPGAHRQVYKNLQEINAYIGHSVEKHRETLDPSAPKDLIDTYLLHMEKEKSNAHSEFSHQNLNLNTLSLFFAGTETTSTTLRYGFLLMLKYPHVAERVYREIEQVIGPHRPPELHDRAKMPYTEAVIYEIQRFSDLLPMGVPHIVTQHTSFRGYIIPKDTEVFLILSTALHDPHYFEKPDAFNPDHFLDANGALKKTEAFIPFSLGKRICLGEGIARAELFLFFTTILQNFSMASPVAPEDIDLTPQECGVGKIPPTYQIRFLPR

Regarding `COc1ccc(-n2nc(C(F)F)cc2-c2ccc(S(C)=O)cc2)cc1` (centres undefined), the AC50 (usually the midpoint of the concentration-response curve, whichever way the signal moves) was 0.342 µM (active) in experiment [1]; 2.57 µM (active) in [4]; 2.28 µM (active) with CD69, CD69 (gene 969); 1.13 µM (active) in experiment [6]; 1.21 µM (active) in experiment [7]; 2.09 µM (active) in experiment [10]. The outcome was “inactive” in experiment [2]; “inactive” in experiment [3]; “inactive” in experiment [5]; “inactive” in the experiment with CD38, CD38 (gene 952); “inactive” with CD40, CD40 (gene 958); “inactive” in [8]. In addition, the outcome in experiment [9] and in experiment [11] was inactive.

On to `Nc1ccc(Nc2ccccc2)cc1`, for which the AC50 is 1.44 µM (active) in experiment [1]; 8.31 µM (active) in experiment [2]; 20 µM (active) in [4]; 7.32 µM (active) in experiment [5]; 3.97 µM (active) with CD38, CD38 (gene 952); 3.97 µM (active) with CD40, CD40 (gene 958). The concentration at half-maximal activity (AC50) is 3.97 µM (active) with CD69, CD69 (gene 969); 9.88 µM (active) in [6]; 2.72 µM (active) in [7]; 15.7 µM (active) in experiment [8]; 5.36 µM (active) in [9]; 8.78 µM (active) in [10]. Further, the AC50 is 14 µM (active) in experiment [12], 4.35 µM (active) in experiment [13] and 15.1 µM (active) in experiment [14]. Besides, the outcome in [3] and in experiment [11] was inactive.

On to `Cn1c(=O)c2c(ncn2C)n(C)c1=O`, for which the outcome is “inactive” in experiment [1]; “inactive” in experiment [2]; “inactive” in [3]; “inactive” in [4]; “inactive” in experiment [5]; “inactive” with CD38, CD38 (gene 952). Moreover, the outcome is “inactive” in the experiment with CD40, CD40 (gene 958); “inactive” with CD69, CD69 (gene 969); “inactive” in experiment [6]; “inactive” in experiment [7]; “inactive” in experiment [8]; “inactive” in [9]. Also, the outcome in [10] and in experiment [11] was inactive.

Turning to `COc1ccc(/C=C/S(=O)(=O)NC(=O)c2ccc(C)cc2Cl)cc1`, the outcome in [1] is “inactive”; in experiment [2], “inactive”; in experiment [3], “inactive”; in experiment [4], “inactive”; in experiment [5] it was “inactive”; with CD38, CD38 (gene 952), “inactive”. Further, the outcome was “inactive” with CD69, CD69 (gene 969); “inactive” in experiment [6]; “inactive” in [7]; “inactive” in experiment [8]; “inactive” in experiment [9]; “inactive” in experiment [10]. Moreover, the result in experiment [11] was inactive. For the same compound, the AC50 in the experiment with CD40, CD40 (gene 958) is 4.18 µM (active).
